The text below walks through data of ChEMBL document CHEMBL1157539, “Thousands of chemical starting points for antimalarial lead identification” (Nature, 2010).

Each structure is given as a SMILES string. Several values for one entry are separate records, joined by “and”; a condition that tells them apart may be missing. Equal values may be shown once.

For the experiment, the system named is Plasmodium falciparum. Nature of the experiment: GSK_TCMDC: Inhibition of Plasmodium falciparum 3D7 in whole red blood cells, using parasite LDH activity as an index of growth. Test compounds present at 2uM. The experiment is classed as functional.
The term Inhibition denotes the change of the read-out against control, counted positive when it falls. On to `CCCNc1ccc2nccc(CCN3CCC(NCc4ccc5c(c4)NC(=O)CS5)CC3)c2n1.Cl`, for which the Inhibition turned out to be 94%.

Take `CNS(=O)(=O)c1ccc2c(c1)nc(C1CCN(CC3CCC(NC(=O)/C=C/c4ccc(Cl)c(Cl)c4)CC3)CC1)n2C` (configuration not stated): the Inhibition amounted to 100%. The figure for `CCC[C@@H]([C@@H](CC1CCCCC1)C(=O)NC(C(=O)Nc1nccs1)C(CC)c1ccccc1)N(O)C=O` (some centres not stated) is 89%; for `Cc1cc(C=C2SC(=Nc3ccccc3)N(C3CCCC3)C2=O)c(C)n1-c1ccc(Cl)cc1` it is 100%. Regarding `Cn1nc(-c2cccc(CNCc3ccccc3)c2)c2cnc(NC3CCCC3)nc21`, the Inhibition amounted to 85%. The figure for `CCCN(Cc1ccc(OCC)cc1)Cc1cc(=O)c2cc(Cl)ccc2[nH]1` is 82%; for `COc1cc2nc(NCCc3ccccc3)nc(NCc3cnn(C)c3C)c2cc1OC` it is 99%; for `CC(=O)c1ccc(S(=O)(=O)N2CCC(C(=O)Nc3ccccc3N3CCCC3)CC2)cc1` it is 95%. Take `CN1CCCN(Cc2ccc(-c3ccc(NC(=O)c4cccc(C#N)c4)cc3)cc2)CC1.O=C(O)C(F)(F)F`: the Inhibition is given as 97%. The figure for `Clc1ccc2c(NCc3ccc4c(c3)OCO4)ccnc2c1` is 100%; for `COc1ccc2ccccc2c1CNCCCCCCNCc1c(OC)ccc2ccccc12.Cl` it is 100%; for `CC1CN(Cc2ccc(C#N)cc2)CCN1c1ccc(NC(=O)c2cccs2)cc1.O=C(O)C(F)(F)F` (configuration not stated) it is 93%.

Compound `COc1cccc(CNC(=O)[C@@H]2CN(C(=O)c3ccccc3)CCN2)c1.O=C(O)C(F)(F)F` came in with an Inhibition of 92%.

In turn, `Cc1cc(CN2C(=O)C(c3ccccc3)(c3ccccc3)N=C2N)c(C(F)(F)F)o1` returned an Inhibition of 97%. The figure for `CC(C)C[C@@H](NC(=O)NC1CCC(CCN2C3CCC2CC(OC(=O)C(CO)c2ccccc2)C3)CC1)C(O)(c1ccccc1)c1ccccc1` (some centres not stated) is 95%; for `Cc1cc(=NN=Cc2ccc(Cl)cc2)c2ccccc2[nH]1` it is 100%; for `CCCCCCCN1CC[C@@H](CCCc2ccnc3ccc(OCCCCN/C(N)=N/O)cc23)[C@@H](CC)C1.O=C(O)C(=O)O` it is 90%.

In the case of `Br.CCOC(=O)c1cc(Cl)ccc1OCCCON1C(=N)N=C(N)NC1(C)C`, the Inhibition was found to be 94%.

Compound `Cc1cc(N(C)C)nc(Nc2ccc(NC(=O)Nc3ccccc3)cc2)n1` yielded an Inhibition of 100%.

As to `C[C@@H](COc1ccccc1)NCC(O)c1ccc([N+](=O)[O-])c(OCc2ccccc2)c1` (some centres not stated), the Inhibition amounted to 93%. The compound `Cc1cc(N[C@@H](Cc2ccccc2)C(=O)Nc2ccccc2)nc(NCCc2ccc(F)cc2)n1.O=C(O)C(F)(F)F` returned an Inhibition of 96%. Compound `C=CCc1cc(Cc2cnc(N)nc2N)c2ccc(C)nc2c1OC` returned an Inhibition of 96%.

Take `CC(C)(C)c1ccc(CN2CCC(CNC(=O)c3cc(-c4ccccc4Cl)cs3)C2)cc1.O=C(O)C(F)(F)F` (configuration not stated): the Inhibition is recorded as 100%. On to `COc1cc(C2CCN(CCCCNC(=O)c3ccc(NC(=O)c4cc(C(F)(F)F)cc(C(F)(F)F)c4)cc3)CC2)ccc1OC(C)C`, for which the Inhibition was 100%. In the case of `NC1=NC(c2ccccc2)(c2cccc(O)c2)C(=O)N1CCCc1ccccc1` (configuration not stated), the Inhibition was 85% and 98%.

Regarding `COc1cc(NCCCCNc2ccc(Cl)c(Cl)c2)nc2ccccc12`, the Inhibition was found to be 100%. The figure for `N#Cc1cncc(-c2nc3c(N4CCC(Cc5ccccc5)CC4)cccc3n2C2CCNC2)c1.O=C(O)C(F)(F)F` (configuration not stated) is 88%; for `Cc1cc(Nc2cccc(C#N)c2)nc(Nc2ccccc2C)n1` it is 95%. `N#Cc1ccc(N/C(=N\c2ccccc2Br)N(C2CCCCC2)C2CCCCC2)c(O)c1` showed an Inhibition of 99%.

`CC(=O)Nc1ccc2[nH]cc(C3CCN(CC4CCN(C(=O)/C=C/c5ccc(Cl)c(Cl)c5)CC4)CC3)c2n1` returned an Inhibition of 100%. In turn, `c1cc(-c2nc3ccccc3[nH]2)nc(-c2nc3ccccc3[nH]2)c1` returned an Inhibition of 87%. `CCCNCCc1ccc(NS(=O)(=O)c2cccc(-c3ccc(Cl)cc3)c2)cc1.Cl`: the Inhibition stood at 100%. `COc1cc(NC(=O)Nc2cccc3ccccc23)c(OC)cc1Cl` had an Inhibition of 97%. Turning to `Cl.NC(=O)c1cccc(Nc2nccc(Nc3ccc4[nH]c(-c5ccccc5)cc4c3)n2)c1`, the Inhibition turned out to be 100%. As for `Cc1cc(C(=O)CN2C(=O)NC(C)(c3ccc4ccccc4c3)C2=O)c(C)n1Cc1ccco1` (configuration not stated), the Inhibition was found to be 97%. In turn, `Cc1cccc(-c2nc3cc(NC(=O)c4ccc([N+](=O)[O-])o4)ccc3o2)c1` yielded an Inhibition of 94%.

Consider `CN1CCN(CCCN(Cc2cccc(-c3cccc(CNC4CCCC4)c3)c2)C(=O)CCC2CCCC2)CC1.O=C(O)C(F)(F)F`, for which the Inhibition was found to be 100%.
